Test results published in PubChem BioAssay.
Active and inactive are the calls of the source. Cut-off read from the data, not from the text of the source, unless noted: active = inhibition above about 80%; inactive = the rest.

Assays:
[1] = sensitizers of A549 cells to miR-34 induction, primary screen, imaging, A549 dox-inducible miR-34, nuclei and caspase counts (AID 1347080;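 active = compounds whose cell count with miR-34 switched on is under 0.7 times the count with it off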); settings: A549 miR-34 inducible, Hoechst nuclei count, 48 h
[2] = survival rescue of mitochondrial mutant cells in low glucose, primary screen, MELAS cybrids, Rieske KO mouse fibroblasts, CellTiter-Glo (AID 1508586;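 active = mean z-score across replicates of 1.96 or higher in either the MELAS or the Rieske mutant cell line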;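 note: z relative to plate mean and SD of compound and empty wells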)
[3] = LFS_MB_P medulloblastoma growth inhibition, cell-based, chromothripsis tumors, cisplatin or BGB combos (AID 1671449); settings: LFS_MB_P medulloblastoma cells;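 note: cells exposed for 96 hours; 0% = vehicle DMSO and 100% = killing by high DMSO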
[4] = HDN33 neuroblastoma growth inhibition, cell-based, chromothripsis tumors, cisplatin or BGB combos (AID 1671450); settings: HDN33 neuroblastoma cells, stronger effect = higher value;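 note: cells exposed to compound for four days; 0% = vehicle DMSO and 100% = cell killing by high DMSO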
[5] = ICB984 medulloblastoma cell growth inhibition, synergistic combos for chromothripsis tumors, cisplatin or BGB combos (AID 1671451; call rule not given here;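 note: cells exposed for 96 hours before readout; 0% = vehicle DMSO and 100% = killing by high DMSO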); settings: ICB984 medulloblastoma cells, drug combinations, stronger effect = higher value
[6] = LFS_MB_1R medulloblastoma cell growth inhibition, synergistic combos for chromothripsis tumors, cisplatin or BGB combos (AID 1671452); settings: LFS_MB_1R medulloblastoma cells, stronger effect = higher value;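 note: cells exposed for 96 hours before readout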
[7] = HTB85 osteosarcoma cell growth inhibition, synergistic combos for chromothripsis tumors, BGB or cisplatin IC20 combos (AID 1671453); settings: HTB85 osteosarcoma cells, drug combinations, stronger effect = higher value;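 note: cells exposed for 96 hours before readout; 0% = vehicle DMSO and 100% = high DMSO killing control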
[8] = CRL2098 osteosarcoma cell growth inhibition, synergistic combos for chromothripsis tumors, BGB or cisplatin IC20 combos (AID 1671454); settings: CRL2098 osteosarcoma cells, drug combinations, stronger effect = higher value;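 note: cells exposed for 96 h before readout; 0% = vehicle DMSO and 100% = killing by high DMSO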
[9] = HD-MB03 medulloblastoma cell growth inhibition, synergistic combos for chromothripsis tumors, BGB or cisplatin IC20 combos (AID 1671455; in the data active = inhibition above about 83%;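 note: 0% = vehicle DMSO and 100% = high DMSO as cytotoxic control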); settings: HD-MB03 medulloblastoma cells, stronger effect = higher value
[10] = UWB1.289 ovarian carcinoma cell growth inhibition, synergistic combos for chromothripsis tumors, BGB or cisplatin combos (AID 1671456); settings: UWB1.289 ovarian carcinoma cells, stronger effect = higher value;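 note: cells exposed to compound for four days; 0% = vehicle DMSO and 100% = killing by high DMSO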
[11] = LFS_MB_2R medulloblastoma cell growth inhibition, synergistic combos for chromothripsis tumors, cisplatin combos (AID 1671457); settings: LFS_MB_2R medulloblastoma cells, stronger effect = higher value;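 note: cells exposed to compound for four days before readout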
[12] = MDA-MB-436 breast carcinoma cell growth inhibition, synergistic combos for chromothripsis tumors, BGB or cisplatin combos (AID 1671458; call rule not given here;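 note: cells exposed for 96 hours; 0% = vehicle DMSO and 100% = killing by high DMSO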); settings: MDA-MB-436 breast carcinoma growth inhibition, drug combinations, stronger effect = higher value
[13] = UWB1.289_BRCA1 ovarian cancer growth, cell-based, BGB or cisplatin combinations (AID 1671459); settings: UWB1.289 BRCA1 ovarian carcinoma, drug combinations, stronger effect = higher value
[14] = human astrocyte viability loss, single and combined drugs, cytotoxicity control for chromothriptic childhood tumor combination screen, cell-based, BGB or cisplatin IC20 combos (AID 1671460); settings: Human astrocytes, drug combinations, stronger effect = higher value;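 note: cells exposed to compounds for 96 hours before viability readout; 0% = vehicle and 100% = killing control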
[15] = growth inhibition of BT084 medulloblastoma cells, cell-based, ICGC_MB145, cisplatin and BGB IC40 combos (AID 1671461); settings: drug combinations, stronger effect = higher value;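 note: cells exposed to drugs for 96 hours; 0% = vehicle DMSO and 100% = high DMSO full killing control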
[16] = growth inhibition of RCMB18 medulloblastoma cells, cell-based, cisplatin and BGB IC40 combos (AID 1671462); settings: stronger effect = higher value;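 note: cells exposed to compound for four days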
[17] = growth inhibition of CRL1545 osteosarcoma cells, cell-based, cisplatin and BGB IC20 combos (AID 1671464); settings: stronger effect = higher value;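 note: cells exposed to compound for 96 hours before readout; 0% = vehicle DMSO and 100% = high DMSO killing control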
[18] = measured here: combination with BGB IC40, at 0.05 µM
[19] = measured here: with BGB IC20 combination, at 0.5 µM
[20] = measured here: with cisplatin IC20 combination, at 0.5 µM
[21] = measured here: combination with cisplatin, at 0.5 µM
[22] = measured here: combination with cisplatin, at 5 µM

## Cc1cc(C#N)cc(C)c1Oc1nc(Nc2ccc(C#N)cc2)nc(N)c1Br
[1]; stronger effect = lower value, cell number ratio, induced over uninduced
  fold change: 0.85 (inactive)
[1]; measured here: relative caspase fold change +Dox/-Dox
  fold change: 2.01
[1]; measured here: total cells with miR-34 induction, stronger effect = lower value
  cell count: 3910
[1]; measured here: total cells without miR-34 induction
  cell count: 4600
[2]; MELAS cybrid survival, CellTiter-Glo 48 h, stronger effect = higher value
  z-score: 0.252 (inactive)
[2]; Rieske KO mouse fibroblast survival, CellTiter-Glo 72 h
  z-score: -0.21
[3]; at 0.5 µM, stronger effect = higher value
  inhibition: -6.54% (inactive)
[3]; measured here: combination with BGB IC20, at 0.005 µM
  inhibition: -10%
[3]; measured here: combination with BGB IC40, at 0.005 µM
  inhibition: -30.6%
[3]; [18]
  inhibition: -26%
[3]; measured here: combination with cisplatin, at 0.5 µM, stronger effect = higher value
  inhibition: -19.3%
[3]; measured here: combination with cisplatin, at 5 µM, stronger effect = higher value
  inhibition: -60.9%
[4]; BGB combo, at 5 µM
  inhibition: -14.1%
[4]; at 0.5 µM
  inhibition: -5.11% (inactive)
[4]; cisplatin combo, at 5 µM
  inhibition: -9.1%
[4]; [19]
  inhibition: -9.33%
[4]; [20]
  inhibition: 0.249%
[4]; single agent, at 5 µM
  inhibition: -3.14%
[5]; BGB IC20 combo, at 0.005 µM
  inhibition: -6.67%
[5]; BGB IC40 combo, at 0.005 µM
  inhibition: -12.8%
[5]; BGB IC40 combo, at 0.05 µM
  inhibition: -9.57%
[5]; at 0.5 µM
  inhibition: -33.3% (inactive)
[5]; cisplatin combo, at 0.05 µM
  inhibition: -12.6%
[5]; cisplatin combo, at 0.5 µM
  inhibition: -45.3%
[5]; cisplatin combo, at 5 µM
  inhibition: -4.46%
[5]; measured here: 5 uM single agent, at 5 µM
  inhibition: -18.9%
[6]; at 0.5 µM
  inhibition: -14.8% (inactive)
[6]; [18]
  inhibition: -38.9%
[6]; [21]
  inhibition: -11.1%
[6]; [22]
  inhibition: -7.4%
[7]; at 0.5 µM
  inhibition: -2.4% (inactive)
[7]; measured here: with BGB IC20, at 0.5 µM
  inhibition: -12.9%
[7]; measured here: with BGB IC20, at 5 µM
  inhibition: -34.8%
[7]; measured here: with cisplatin IC20, at 0.5 µM
  inhibition: -9.12%
[7]; measured here: with cisplatin IC20, at 5 µM
  inhibition: -37.6%
[7]; single agent, at 5 µM
  inhibition: -5.74%
[8]; at 0.5 µM
  inhibition: -46.8% (inactive)
[8]; measured here: combination with BGB at IC20, at 0.5 µM
  inhibition: -26.7%
[8]; measured here: combination with cisplatin at IC20, at 0.5 µM
  inhibition: -48.1%
[9]; at 0.5 µM
  inhibition: -1.6% (inactive)
[9]; measured here: combo with BGB at IC20, at 0.5 µM
  inhibition: 6.5%
[9]; measured here: combo with cisplatin at IC20, at 0.5 µM
  inhibition: -1.27%
[10]; at 0.5 µM
  inhibition: 1.48% (inactive)
[10]; measured here: inhibition with BGB combination, at 0.05 µM
  inhibition: -24.8%
[10]; measured here: inhibition with cisplatin combination, at 0.05 µM
  inhibition: 0.893%
[11]; at 0.5 µM
  inhibition: -10.7% (inactive)
[11]; [21]
  inhibition: -24.9%
[11]; [22]
  inhibition: -73.7%
[12]; at 0.5 µM
  inhibition: -26.8% (inactive)
[12]; measured here: BGB combination, at 0.5 µM
  inhibition: -22.5%
[12]; measured here: BGB combination, at 5 µM
  inhibition: -28.6%
[12]; measured here: cisplatin combination, at 0.5 µM
  inhibition: -43.6%
[12]; measured here: cisplatin combination, at 5 µM
  inhibition: -39.5%
[13]; BGB combination, concentration series, at 5 µM
  inhibition: 11.2%
[13]; at 0.5 µM
  inhibition: 1.32% (inactive)
[13]; cisplatin combination, concentration series, at 5 µM
  inhibition: 2.3%
[14]; at 0.5 µM
  inhibition: 3.72% (inactive)
[14]; measured here: combo with BGB IC20, at 0.5 µM
  inhibition: 14%
[14]; measured here: combo with cisplatin IC20, at 0.5 µM
  inhibition: -7.51%
[15]; at 0.5 µM
  inhibition: -18% (inactive)
[15]; cisplatin combination, at 0.5 µM
  inhibition: -20.9%
[15]; cisplatin combination, at 5 µM
  inhibition: -30.7%
[15]; measured here: BGB IC40 combination 0.05 uM, at 0.05 µM
  inhibition: 7.73%
[15]; single agent, at 5 µM
  inhibition: -20.3%
[16]; at 0.5 µM
  inhibition: -32.5% (inactive)
[16]; cisplatin combo, at 5 µM
  inhibition: -24.1%
[16]; measured here: BGB IC40 combination, at 0.05 µM
  inhibition: -39.7%
[16]; [21]
  inhibition: -23%
[16]; single agent, at 5 µM
  inhibition: -29.9%
[17]; at 0.5 µM
  inhibition: 0.47% (inactive)
[17]; [19]
  inhibition: 4.81%
[17]; [20]
  inhibition: -4%
[17]; single agent, at 0.05 µM
  inhibition: -33.2%
[17]; single agent, at 5 µM
  inhibition: 12%
